Sampled rows, rich in hits. Any-hit rate of the full collection: about 3.7%.
miR-21 act = qHTS Assay for Modulators of miRNAs and/orActivators of miR-21. HeLa miR-21 FLuc reporter, luciferase, 48 h. Potency, µM (series often up to 38.3 µM), without a hit: at the highest dose activity change, positive = activation, actives largely listed as activators. 340,000 tested, under 10 active;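 also: % of control where 0% means no effect; miR-21 action dims this reporter so a rising signal means less miR-21 action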
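Luminescence from a firefly luciferase reporter carrying a miR-21 binding site downstream, stably expressed under a CMV promoter in HeLa cells that make miR-21 endogenously, reports miRNA modulation after 48 h compound exposure up to approximately 40uM final.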
A549 tox-1 = Nrf2 qHTS screen for inhibitors: counterscreen for cytotoxicity | A549 ARE-Fluc cells, CellTiter-Fluor viability, 18-24 h | Potency, µM (titrated, usually from 46 µM), for inactives: at the top dose activity change, negative = cytotoxicity, hits mostly inhibitors | 390,000 compounds, 0.16% hits | AID 504648, 2011; also: potency is read from the fitted curve at half-maximal effect; % is scaled to controls: 0 for no effect and ±100 for the full control effect
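A549 ARE-Fluc cells in 5% FBS OPTI-MEM, 5000 cells/well, rested 2 h then exposed to compounds in concentration-response for 18-24 h at 37 °C. Viability by CellTiter-Fluor fluorescence (Ex 405/Em 525) after 30 min; luciferase luminescence (BugLite, 15 min, RT) read afterwards.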
ClpP mod = qHTS Assay for Activators of ClpP; ATP-dependent Clp protease proteolytic subunit (Bacillus subtilis (strain 168)), P80244; purified B. subtilis ClpP, FRET peptide cleavage, 20 min; Potency, µM (titrated, usually from 57.5 µM), without a hit: top-dose activity change, negative = active; 340,000 compounds, 1.9% hits; AID 651965, 2013; active = well fitted falling curve with a large enough effect; inconclusive = small, poorly fitted or top-dose-only effect; inactive = no such curve, though single readings can be large or run the other way; also: potency is read from the fitted curve at half-maximal effect; the source files actives as falling curves though it sought activators and does not explain the sign; nearly all actives have a fitted effect of over 65% in size
Target sequence (P80244 whole entry, looked up): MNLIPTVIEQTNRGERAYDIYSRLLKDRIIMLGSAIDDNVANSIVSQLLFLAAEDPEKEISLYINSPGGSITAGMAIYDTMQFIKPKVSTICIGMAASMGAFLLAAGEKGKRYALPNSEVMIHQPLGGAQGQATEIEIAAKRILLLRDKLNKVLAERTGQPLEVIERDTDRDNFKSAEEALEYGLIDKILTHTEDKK
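Buffer: 100 mM Tris/HCl pH8, 100 mM KCl, 0.05% low protease BSA, 2.5% glycerol, 0.01% Tween-20. ClpP 10 microg/mL final; 20 min RT; delta FRET normalized to ADEP and DMSO controls.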
Nrf2 block = Nrf2 qHTS screen for inhibitors; A549 ARE-Fluc reporter, luciferase luminescence, 18-24 h; 360,000 compounds, 2.1% hits; Potency, µM (titrated, usually from 46 µM), for inactives: top-dose activity change, negative = inhibition, actives largely listed as inhibitors; AID 504444, 2011; also: potency is read from the fitted curve at half-maximal effect; % is scaled to controls: 0 for no effect and ±100 for the full control effect; nearly all actives have a fitted effect of over 60% in size
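Reporter: ARE-Fluc in A549. Exposure: 18-24 h, 37 °C, 5% CO2, 5% FBS OPTI-MEM. Readouts: fluorescent cytotoxicity (CellTiter-Fluor), then luminescent Nrf2 signal after BugLite.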
Nrf2 activator = qHTS of Nrf2 Activators. 410,000 compounds, 0.31% hits. Potency, µM (series often up to 46.1 µM), for inactives: top-dose activation, usual class: activators. AREc32 ARE-luciferase reporter (MCF7-derived line), luminescence, 24 h. AID 624171, 2012; also: potency is read from the fitted curve at half-maximal effect; % of control where 0% means no effect; nearly all actives have a fitted effect of over 65% in size
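ARE activation measured as luciferase luminescence (Steady-Glo, 30 min RT) in AREc32_Fluc cells after 24 hr compound exposure at 37 deg C, 5% CO2; cells seeded overnight at 1000/well in OPTI-MEM, 5% FBS.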
IL-2 act = qHTS of IL-2 Activators; IL-2 activation reporter assay, cell-based qHTS; stimulated with anti-CD3/CD4/CD28 beads; in transgenic mouse T cells; 360,000 compounds, 0.065% hits; AID 652025, 2013; activation, % (series mostly up to about 46 µM); in the data active = activation above about 50%; inconclusive = mostly about 30% to 49%; also: 0% is about no effect
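Unstimulated transgenic mouse T cells, 750 per well, received compound and, after 60 minutes, anti-CD3/anti-CD4 bead plus anti-CD28 stimulation. EGFP and DsRed were quantified after 18 hours.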
FLuc counter 3 = Nrf2 qHTS screen for inhibitors: Purified Fluc Biochemical Counterscreen for Hit Validation. shares compounds with Nrf2 block. purified firefly luciferase, luminescence inhibition. Potency, µM (top dose mostly 57.5 µM), inactives show at the highest dose activity change, negative = inhibition, hits mostly inhibitors. 1,400 compounds, 4% hits. AID 720522, 2013; also: potency is read from the fitted curve at half-maximal effect; % is scaled to controls: 0 for no effect and ±100 for the full control effect; nearly all actives have a fitted effect of over 65% in size
Target sequence (P08659 whole entry, looked up): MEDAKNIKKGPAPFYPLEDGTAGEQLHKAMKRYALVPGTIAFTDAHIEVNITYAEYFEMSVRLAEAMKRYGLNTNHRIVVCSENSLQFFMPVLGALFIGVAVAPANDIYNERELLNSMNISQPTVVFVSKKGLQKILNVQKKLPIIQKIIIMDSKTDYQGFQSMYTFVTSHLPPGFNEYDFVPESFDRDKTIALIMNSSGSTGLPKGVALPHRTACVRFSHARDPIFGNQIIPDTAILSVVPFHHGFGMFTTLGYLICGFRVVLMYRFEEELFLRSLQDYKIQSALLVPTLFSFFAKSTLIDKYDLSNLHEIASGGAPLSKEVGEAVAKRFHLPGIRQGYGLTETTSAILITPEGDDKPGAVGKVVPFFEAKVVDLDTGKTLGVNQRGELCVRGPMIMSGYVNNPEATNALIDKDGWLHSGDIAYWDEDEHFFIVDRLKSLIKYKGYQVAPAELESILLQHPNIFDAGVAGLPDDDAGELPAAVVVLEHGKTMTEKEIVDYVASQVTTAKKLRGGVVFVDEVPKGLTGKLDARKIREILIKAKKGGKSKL
A549 tox-2 = Nrf2 qHTS screen for inhibitors: A549 ARE-Fluc Cytotoxicity Counterscreen for Hit Validation; A549 ARE-Fluc cells, cytotoxicity counterscreen; shares compounds with Nrf2 block; AID 720523, 2013; 1,400 compounds, 2% hits; Potency, µM (series often up to 46.1 µM), for inactives: at the highest dose activity change, negative = cytotoxicity, usual class: inhibitors;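 also: potency is read from the fitted curve at half-maximal effect; cells exposed to compounds for 18 to 24 hours; % is scaled to controls: 0 for no effect and ±100 for the full control effect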
Nrf2 ARE inh = Nrf2 qHTS screen for inhibitors: Nrf2 A549 ARE-Fluc Confirmation Assay for Hit Validation. shares compounds with Nrf2 block. Potency, µM (highest dose often 46.1 µM), for inactives: top-dose activity change, negative = inhibition, most hits filed as inhibitors. A549 ARE-firefly luciferase reporter, luminescence. 1,400 compounds, 74% hits; also: potency is read from the fitted curve at half-maximal effect; % is scaled to controls: 0 for no effect and ±100 for the full control effect; nearly all actives have a fitted effect of over 65% in size
An asterisk follows results filed as active; ? = inconclusive; · = no result shown; [ ] = another dose, or the depositor's remark. Unless noted, calls follow the shape of the dose curve; as a rule, active = well fitted curve in the direction sought with a large enough effect; inconclusive = small, poorly fitted or top-dose-only effect, or another doubt; inactive = no such curve, though single readings can be large; an effect the other way counts as inactive or inconclusive.

SMILES | miR-21 act | A549 tox-1 | ClpP mod | Nrf2 block | Nrf2 activator | IL-2 act | FLuc counter 3 | A549 tox-2 | Nrf2 ARE inh
Cn1nc(-c2ccc(C(=O)Nc3cccnc3)cc2)c2ccccc2c1=O | -2% | -4% | -6% | ? | 0% | -4 | · | · | ·
CC(C)(C)c1cc(C(=O)Nc2cccnc2)cc(C(=O)Nc2cccnc2)c1 | 15% | -20% | -1% | 9.2µM* | 0% | -5 | -5% | -5% | ?
Cc1ccccc1NS(=O)(=O)c1ccc(Br)s1 | ? | 13% | -4% | ? | 0% | · | · | · | ·
CN(C)c1ccc(CNC(=O)C2CCCN(S(=O)(=O)c3ccc4c(c3)CCCC(=O)N4)C2)cc1 (stereo unspecified) | 28% | 0% | -2% | 5.8µM* | -1% | · | -10% | -1% | ?
COCC(=O)n1nc(-c2ccccc2)nc1NCc1ccccc1 | -52% | -3% | · | 1% | 0%[9.22 µM] | -1 | · | · | ·
CS(=O)(=O)N1CCN(c2ccnc3cc(Cl)ccc23)CC1 | -8% | 5% | · | -15% | 2% | -1 | · | · | ·
CN(CCOc1ccc(Cl)cc1)C(=O)c1cccc(S(=O)(=O)N2CCN(c3ccccc3)CC2)c1 | · | ? | -1% | 5.8µM* | 0% | 0 | 0% | -14% | 23µM*
Cc1cccc(NC(=O)c2sc3nc(N4CCOCC4)c4c(c3c2N)CC(C)(C)OC4)c1 | -5% | 1% | ? | 21% | 0% | · | · | · | ·
O=C(Nc1nc(-c2ccccc2)cs1)c1ccc(N2CCOCC2)c([N+](=O)[O-])c1 | ? | ? | -5% | 4.6µM* | 0% | -1 | ? | ? | 7.3µM*
Cc1ncc(CO)c2c1Oc1nc(-c3ccccc3)nc(SCC(=O)Nc3cccc(O)c3)c1C2 | -1% | ? | 0% | 1.8µM* | 0% | 0 | -2% | -14% | 5.8µM*
COc1ccc(NC(=O)c2csc(Cc3ccc(Cl)cc3)n2)cc1 | 0% | 7% | -2% | 9% | 0% | 0 | · | · | ·
Cc1cccc(NC(=O)Cn2c(=O)n(Cc3ccccc3)c(=O)c3sc4ccccc4c32)c1 | -2% | -1% | ? | -6% | 0% | · | · | · | ·
CC(C)CC[n+]1ccccc1/C=C/c1ccc(N(C)C)cc1 | ? | ? | · | 7.3µM* | 3% | 20 | 2% | ? | 5.8µM*
C=CCN(c1ccccc1)S(=O)(=O)c1cccc(C(=O)Nc2nc3ccccc3[nH]2)c1 | 12% | ? | -21% | 2.9µM* | 5% | -1 | -16% | 0% | 5.8µM*
CCc1ccccc1NC(=O)C1=C(C)C(=O)OC12CCCCCC2 | -2% | 3% | -1% | ? | -1% | · | · | · | ·
O=C(Nc1c(F)cccc1F)c1cnc(N2CCN(c3ccccn3)CC2)c2ccccc12 | ? | ? | ? | 9.2µM* | -1% | 2 | -10% | -11% | ?
Cc1ccc(OCCCn2c(C3CC(=O)N(c4cccc(Cl)c4)C3)nc3ccccc32)c(C)c1 (stereo unspecified) | -8% | -16% | -3% | -29% | -1% | · | · | · | ·
O=[N+]([O-])c1ccc(N/N=C/c2sc(N3CCOCC3)nc2-c2ccccc2)c(S(=O)(=O)Nc2ccc(Cl)cc2)c1 | 0% | 2.6µM* | 0% | 1.5µM* | 0% | -1 | -23% | ? | 3.3µM*
Cc1cc2[nH]c3c(c[n+](C)c4ccccc34)c2cc1C | ? | ? | -5% | 5.8µM* | -2% | -1 | 1% | 7% | 7.3µM*
CCOc1ccc(-c2c[n+]3c(n2-c2ccccc2)CCCCC3)cc1 | 29% | ? | 0% | 0.92µM* | 0% | -1 | 1% | -16% | 10µM*
CCOC(=O)C1CCCN(C(=O)c2cc3c(Cl)nc4ccccc4c3s2)C1 (stereo unspecified) | 23% | 0% | -12% | 5.8µM* | -3% | · | -1% | 0% | 8.2µM*
COc1ccccc1NC(=O)CN1CCCN(S(=O)(=O)c2ccc(Br)cc2)CC1 | -1% | -20% | -2% | ? | 6% | · | · | · | ·
Cc1ccc(NC(=S)NC(=O)c2ccc(F)cc2)cc1S(=O)(=O)Nc1ccccc1Cl | ? | ? | -1% | 7.3µM* | 2% | -6 | -10% | -12% | ?
Cn1c2c(c(=O)[nH]c1=O)C(c1cccc(O)c1)C1=C(N2)c2ccccc2C1=O (stereo unspecified) | 6% | -25% | · | 8.2µM* | 0%[9.22 µM] | -4 | -25% | ? | 4.6µM*
Cc1ccc2nc(NC(=O)C3CCN(S(=O)(=O)c4cc([N+](=O)[O-])ccc4Cl)CC3)sc2c1 | 7% | ? | -5% | ? | 9% | -1 | · | · | ·
SMILES | miR-21 act | A549 tox-1 | ClpP mod | Nrf2 block | Nrf2 activator | IL-2 act | FLuc counter 3 | A549 tox-2 | Nrf2 ARE inh
Cc1ccc(S(=O)(=O)ON2C(=O)c3cccc4cccc(c34)C2=O)cc1 | -7% | 1% | 3% | -3% | 6% | 2 | · | · | ·
Cn1c(N2CCN(S(=O)(=O)c3ccc(Cl)cc3)CC2)nc2ccccc21 | -2% | 0% | 0% | ? | 0% | 1 | · | · | ·
CCOC(=O)c1cnc(Cc2ccccc2)[nH]c1=O | -2% | 2% | -1% | 13% | -1% | 0 | · | · | ·
Cc1ccc(-c2csc(NC(=O)c3cccc([N+](=O)[O-])c3)n2)cc1 | -5% | -5% | 0% | ? | -1% | -1 | 2% | -12% | 1.5µM*
Cc1ccc(S(=O)(=O)N(C)Cc2ccc(C(=O)N/N=C/c3ccc(OC(F)F)cc3OC(F)F)cc2)cc1 | ? | -2% | ? | 9.2µM* | 3% | 1 | 2% | -7% | 4.6µM*
COc1cccc(CNC(=O)c2cccc(S(=O)(=O)N3CCN(c4ccc(F)cc4)CC3)c2)c1 | · | 0% | 0% | ? | 2% | 0 | 1% | -1% | ?
O=C(CSc1nnc(-c2cccnc2)s1)Nc1ccnc2ccccc12 | 25% | -8% | -3% | 4.1µM* | 3% | -1 | -19% | -10% | 5.2µM*

From PubChem
